± gives the standard deviation of the averaged measurements.
What follows are molecules tested against MurC (UniProt C4ZRI6) (assay: relative enzymatic activity vs untreated control (fraction); higher = less inhibition). Conditions: 100 µM; incubation time: 2 h at 37 C.
MurC, sequence (C4ZRI6 whole entry, looked up): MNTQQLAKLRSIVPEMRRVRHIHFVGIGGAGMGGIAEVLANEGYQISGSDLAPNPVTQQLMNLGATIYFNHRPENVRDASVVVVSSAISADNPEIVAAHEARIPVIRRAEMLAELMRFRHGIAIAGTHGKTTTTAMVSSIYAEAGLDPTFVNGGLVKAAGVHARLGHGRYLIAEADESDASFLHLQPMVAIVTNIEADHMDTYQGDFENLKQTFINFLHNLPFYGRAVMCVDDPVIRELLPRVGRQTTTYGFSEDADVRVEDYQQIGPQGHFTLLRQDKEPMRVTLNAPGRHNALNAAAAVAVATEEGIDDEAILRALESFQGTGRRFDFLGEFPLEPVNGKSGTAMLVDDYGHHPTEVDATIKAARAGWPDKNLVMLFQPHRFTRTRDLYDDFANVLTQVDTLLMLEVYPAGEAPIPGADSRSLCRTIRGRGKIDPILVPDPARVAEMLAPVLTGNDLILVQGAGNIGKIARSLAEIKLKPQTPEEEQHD
Procedure: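 In vitro enzymatic inhibition assays (ProFoldin kits) for 12 purified essential E. coli enzymes or complexes, each treated with 218 active antibacterial compounds at 100 µM for 2 h at 37°C. Read-outs were fluorescence or absorbance (phosphate detection, dye binding), converted to activity via standard curves and expressed relative to untreated DMSO controls.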
In the case of CCn1cc(C(=O)[O-])c(=O)c2cc3c(cc21)OCO3.[K+], the relative enzymatic activity is reported as 0.977 ± 0.032.
Molecule CNC1C(O)C(OC2C(N)CC(N)C(OC3OC(C(C)O)C(O)C(O)C3N)C2O)OCC1(C)O (centres undefined) has a relative enzymatic activity of 1.03 ± 0.029.
In the case of Cn1ncnc2c(=O)n(C)c(=O)nc1-2, the relative enzymatic activity is reported as 0.99 ± 0.11.
O=S(=O)(O)O.Oc1cccc2cccnc12 was tested, and the relative enzymatic activity was 1.08 ± 0.015.
O=C1C=C2C(=CCOC2O)O1 (centres undefined) gave a relative enzymatic activity of 1.06 ± 0.07.
Work on CN1C(=O)[C@]23CC4=CC=C[C@H](O)[C@H]4N2C(=O)[C@@]1(CO)SS3 yielded a relative enzymatic activity of 0.8476 ± 0.0014.
Molecule CN(C)[C@@H]1C(=O)[C@@H](C(N)=O)C(=O)[C@@]2(O)C(=O)[C@H]3C(=O)c4c(O)ccc(Cl)c4[C@@](C)(O)[C@H]3C[C@@H]12 has a relative enzymatic activity of 1.08 ± 0.068.
In the case of Oc1cc(Cl)ccc1Oc1ccc(Cl)cc1Cl, the relative enzymatic activity is reported as 1.2 ± 0.16.
CC(=O)Oc1ccc(Cl)c2cccnc12 showed a relative enzymatic activity of 1.03 ± 0.041.
Cc1nc2c(=O)n(C)c(=O)nc-2n(C)n1 gave a relative enzymatic activity of 1.06 ± 0.095.
With O=[N+]([O-])C(Br)(CO)CO the relative enzymatic activity was 1.11 ± 0.12.
Molecule O=[N+]([O-])c1ccc(N(CCO)CCO)c2c1no[n+]2[O-] has a relative enzymatic activity of 0.936 ± 0.055.
Cc1c(N)nc([C@H](CC(N)=O)NC[C@@H](N)C(N)=O)nc1C(=O)N[C@H](C(=O)N[C@@H](C)[C@H](O)[C@@H](C)C(=O)N[C@@H](C(=O)NCCc1nc(-c2nc(C(=O)NCCC[S+](C)C)cs2)cs1)[C@@H](C)O)[C@@H](O[C@H]1O[C@H](CO)[C@H](O)[C@@H](O)[C@H]1O[C@H]1O[C@H](CO)[C@@H](O)[C@H](OC(N)=O)[C@@H]1O)c1cnc[nH]1 gave a relative enzymatic activity of 0.849 ± 0.025.
With CCCCCCCCCCCCCCCC[n+]1ccccc1 the relative enzymatic activity was 0.754 ± 0.24.
In the case of CCCCCCCCCCCCCCCC[N+](C)(C)C.[Br-], the relative enzymatic activity is reported as 0.492 ± 0.29.
Molecule CN[C@H]1C[C@@H](N)[C@H](O)[C@@H](O[C@@H]2O[C@H](CO)[C@H](O)[C@@H]3O[C@@]4(O[C@H]23)O[C@H]([C@@H](N)CO)[C@H](O)[C@H](O)[C@H]4O)[C@@H]1O has a relative enzymatic activity of 1.04 ± 0.017.
CN(C)[C@@H]1C(=O)C(C(N)=O)=C(O)[C@@]2(O)C(O)=C3C(=O)c4c(O)cccc4[C@](C)(O)[C@H]3C[C@@H]12 gave a relative enzymatic activity of 1.017 ± 0.0095.
In the case of COP(=S)(OC)Oc1cc(Cl)c(Cl)cc1Cl, the relative enzymatic activity is reported as 1.08 ± 0.024.
Molecule CN(C)[C@@H]1C(=O)[C@H](C(N)=O)C(=O)[C@@]2(O)C(=O)[C@@H]3C(=O)c4c(O)cccc4[C@@](C)(O)[C@H]3C[C@@H]12 has a relative enzymatic activity of 1 ± 0.031.
Cc1c(N)nc([C@H](CC(N)=O)NC[C@@H](N)C(N)=O)nc1C(=O)N[C@H](C(=O)N[C@@H](C)[C@H](O)[C@@H](C)C(=O)N[C@@H](C(=O)NCCc1nc(-c2nc(C(=O)NCCC[S+](C)C)cs2)cs1)[C@@H](C)O)[C@@H](O[C@H]1O[C@H](CO)[C@H](O)[C@@H](O)[C@H]1O[C@H]1O[C@H](CO)[C@@H](O)[C@H](OC(N)=O)[C@@H]1O)c1c[nH]cn1 was tested, and the relative enzymatic activity was 0.895 ± 0.017.
C[CH2][Hg][S]c1ccccc1C(=O)[O-].[Na+] gave a relative enzymatic activity of 1.17 ± 0.085.
In the case of [O-][n+]1ccccc1[S][Zn][S]c1cccc[n+]1[O-], the relative enzymatic activity is reported as 1.21 ± 0.17.
CCCCCCCCCCCCCCCC[n+]1ccccc1.[Cl-] showed a relative enzymatic activity of 0.264 ± 0.051.
CC(=O)[O][Hg][c]1ccccc1 showed a relative enzymatic activity of 1.69 ± 0.032.

From the supplement of paper PMC9446081
